Test results as given in PubChem BioAssay AID736 (The Scripps Research Institute Molecular Screening Center, 2007).
Screen size: about 97,000 compounds; about 210 (0.22%) were called active. Shown is part of a subset that was picked to be rich in actives. A number with no mark means an inactive call. Rule as the data show it: active = inhibition above about 45%; inactive = the rest.

What follows are compounds tested against Sphingosine 1-phosphate receptor 2 (Homo sapiens) (UniProt O95136) (assay: blockers of S1P2 receptor signalling – cell-based, primary screen (AID 736;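 also: CRE beta-lactamase reporter cells expressing human S1P2 stimulated with S1P; 0% = agonist at EC80 alone and 100% = agonist plus reference antagonist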)). Settings: cell-based S1P2 antagonist assay, at 5 µM, active compounds read high.
Sphingosine 1-phosphate receptor 2 (Homo sapiens), sequence (O95136 whole entry, looked up): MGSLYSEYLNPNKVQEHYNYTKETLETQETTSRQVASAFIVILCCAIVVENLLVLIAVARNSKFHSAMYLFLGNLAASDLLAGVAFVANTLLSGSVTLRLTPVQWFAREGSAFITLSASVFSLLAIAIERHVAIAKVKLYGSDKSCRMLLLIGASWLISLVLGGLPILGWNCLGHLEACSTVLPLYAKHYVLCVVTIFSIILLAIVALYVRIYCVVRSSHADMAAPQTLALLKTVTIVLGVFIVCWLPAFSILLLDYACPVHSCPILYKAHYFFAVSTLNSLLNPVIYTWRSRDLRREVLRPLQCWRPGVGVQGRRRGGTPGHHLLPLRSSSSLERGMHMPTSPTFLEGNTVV

| Compound | inhibition |
| --- | --- |
| CCN(CC)S(=O)(=O)c1ccc(N2CCOCC2)c(C(=O)O)c1 | 0.01% |
| Cc1nn(-c2ccccc2)c(Cl)c1C(=O)Nc1ccccc1 | -0.13% |
| Cc1cc(C)cc(OCC(=O)NNC(=O)c2cc3ccccc3oc2=O)c1 | -16.6% |
| CCOC(=O)C1C(=O)NCC1c1ccccc1 (centres undefined) | -4.06% |
| CC(C)CC(=O)N1CCC(O)(CS(=O)(=O)Cc2ccccc2)CC1 | 5.12% |
| Cn1nc(C(F)(F)F)c2cc(NC(=O)OCC(C)(C)C)sc21 | -6.24% |
| O=C(NCC1CCCO1)c1ccc2ccccc2n1 (centres undefined) | -13.9% |
| CC(C)NC(=O)NC(=O)COC(=O)c1ccc(NC(=O)CC#N)cc1 | -12.5% |
| O=C(Nc1nnc(CCOCCOCCc2nnc(NC(=O)c3ccco3)s2)s1)c1ccco1 | 0.16% |
| O=C(Nc1cccc2ncccc12)c1ccc(-c2ccc(Cl)cc2Cl)o1 | 20.4% |
| C=CCNC(=O)c1csc(-c2ccccc2)n1 | 5.01% |
| CCN1CCCC1CNc1ncnc2c1[nH]c1ccc(F)cc12 (centres undefined) | -0.72% |
| Brc1ccc(-c2nnc(-c3ccccc3)o2)o1 | -21.1% |
| FC(F)(F)c1cccc(NC(=S)Nc2cccc(Cl)c2)c1 | -0.66% |
| CCNC(=S)Nc1cccc(Cl)c1C | 13.9% |
| COC(=O)/C(NC(C)=O)=C(\C)c1ccc(Cl)cc1 | -17.7% |
| Cc1nn(C)cc1/C=N/NC(=O)c1sc2ccccc2c1Cl | -19.2% |
| COc1ccc(C(F)(F)F)cc1N/C=C\c1nnnn1-c1ccc(C)cc1 | -17.3% |
| Cc1cc(C)cc(OCC(=O)Nc2nc3ccc([N+](=O)[O-])cc3s2)c1 | 4.48% |
| Clc1ccccc1SCc1nc2ccccc2[nH]1 | 11.2% |
| O=C(Nc1ccc2ccccc2c1)Nc1ccc2snnc2c1 | -5.16% |
| FC(F)(F)c1nnc2ccc(N3CCN(c4ccccc4)CC3)nn12 | 0.81% |

| Compound | inhibition |
| --- | --- |
| CNC(=O)/C(=C\C=C\c1ccccc1)NC(=O)c1ccc([N+](=O)[O-])cc1 | 10.7% |
| O=[N+]([O-])c1ccccc1/C=N/n1c(COc2ccccc2)n[nH]c1=S | 18.3% |
| Cc1ccc(S(=O)(=O)c2ccc(Oc3ccccc3)cc2)cc1 | -7.17% |
| O=C(NCCN1CCN(Cc2ccccc2)CC1)c1cc2c(=O)[nH]c3ccccc3c2s1 | -27.2% |
| CCC(C)NC(=O)c1ccccc1NC(=O)c1ccccc1N(C)S(C)(=O)=O (centres undefined) | -10.9% |
| CC1(C)NC(=O)N(CCCCSc2ccc(Cl)cc2)C1=O | 11.3% |
| O=C(Cc1c(O)c2ccccc2[nH]c1=O)NCc1ccccc1 | 2.46% |
| CC(C)N(c1ccccc1)c1ncnc(NCCC(=O)O)c1[N+](=O)[O-] | 15.5% |
| CCOc1cccc(C(=O)Nc2nnc(-c3cccs3)s2)c1 | -13.1% |
| Cc1ccc(N(Cc2ccc(C(=O)Nc3ccccc3C(=O)NCc3ccco3)cc2)S(C)(=O)=O)cc1C | 29.7% |
| Cc1ccc(C(=O)/C=C/c2c(C)nn(-c3ccccc3)c2Cl)cc1 | -1.65% |
| Cc1ccc(-c2nc(C)sc2CC(=O)O)cc1 | 10.8% |
| Cc1cc(C)c([N+](=O)[O-])cc1-c1ccc(/C=N/NC(=O)c2nonc2N)o1 | -20.8% |
| Cc1cc(O)cc(O)c1C(=O)Cc1cnn(-c2ccccc2)c1 | -8.95% |
| CCN(CC)S(=O)(=O)c1cc([N+](=O)[O-])ccc1NNC(=O)Nc1ccccc1 | -2.47% |
| O=C(Nc1ccc2c(c1)OCCO2)c1ccc(Cl)c(S(=O)(=O)N2CCCCC2)c1 | -2.73% |
| COc1ccc(C(=O)Oc2cc(/C=N/NS(=O)(=O)c3ccc(C)cc3)ccc2OC)cc1 | 1.84% |
| Cc1nnc(SCc2nc3ccccc3nc2C)s1 | -20.9% |
| CCOC(=O)c1sc(NC(=O)CSc2nc(C)cc(C(F)(F)F)n2)c(C#N)c1C | -9.87% |
| CC(=O)NNc1cc(=O)c2c(=O)n(C)c(=O)n(C)c2[nH]1 | 22.2% |
| Cc1nc2ccccc2cc1OCc1ccc(F)cc1 | 56.8% (active) |
| O=C(Nc1ccn(Cc2ccccc2F)n1)c1ccc(COc2ccc(Cl)cc2Cl)o1 | 6.95% |

| Compound | inhibition |
| --- | --- |
| O=c1c2ccccc2c(-c2ccc(F)cc2)nn1-c1ccc(C(F)(F)F)cc1 | 8.3% |
| Cc1cc(=O)[nH]c(SCc2cccc(F)c2)n1 | -28.1% |
| O=C(CSc1nnnn1-c1ccccc1)NCc1ccco1 | -4.03% |
| COc1ccc(OC)c(NC(=O)c2cnn(-c3ccccc3Cl)c2NC(=O)c2ccco2)c1 | -6.97% |
| O=C1c2ccccc2NC(c2ccc(-c3cccc(Cl)c3)o2)N1O (centres undefined) | 9.34% |
| O=C(NC(Nc1nc2ccc([N+](=O)[O-])cc2s1)(C(F)(F)F)C(F)(F)F)c1ccccc1 | 97.3% (active) |
| COc1cc(/C=C(/NC(=O)c2ccccc2)C(=O)Nc2cccc(O)c2)c([N+](=O)[O-])cc1OC | -3.81% |
| CCN(c1ccccc1)S(=O)(=O)c1ccc(C(=O)Nc2nccs2)cc1 | -3.2% |
| O=C(Nc1ccccc1)c1nnsc1S(=O)(=O)c1ccc(Cl)cc1 | 61.4% (active) |
| Cc1ccc(OCc2nnc(NC(=O)OCC(C)C)s2)cc1 | -11.9% |
| Cc1cccc(NC(=O)Cn2cc(C(=O)c3ccco3)c3ccccc32)c1 | 16.7% |
| Cc1ccc(S/C(=N\S(=O)(=O)c2ccc(Cl)cc2)c2ccccc2)cc1 | -10.2% |
| CCOC(=O)C(C)n1cnc2sc(C)c(C)c2c1=O (centres undefined) | -21.8% |
| Cn1c(NN)nc2sc3c(c2c1=O)CCC3 | -7.52% |
| Clc1ccc(CSc2nnc(/C=C/c3ccccc3)o2)c(Cl)c1 | -0.17% |
| CC(C)C(NC(=O)c1ccc(Cl)cc1)C(=O)O (centres undefined) | 18.8% |
| Cc1cccc(C)c1OC(=O)CSc1nnc(-c2ccccc2)o1 | -20% |
| Cc1ccc(-c2cc(C(=O)NCC3CCCO3)c3ccccc3n2)o1 (centres undefined) | 6.28% |
| CCOC(=O)C1(S(=O)(=O)c2ccccc2)CCN(Cc2ccccc2)CC1 | 17% |
| Cc1nnsc1S(=O)(=O)Cc1ccccc1Cl | 6.79% |
| CCOC(=O)c1ccccc1NS(=O)(=O)c1ccc(OC)cc1 | -9.6% |
| Cc1cc2cc3c(N)[nH]nc3nc2cc1C | 6.72% |

| Compound | inhibition |
| --- | --- |
| COc1cc(N2CCCC2)c(OC)cc1/C=C(/C#N)c1cccc(Br)c1 | -9.11% |
| Cc1noc(COc2ccccc2OCc2onc(C)c2Cl)c1Cl | -6.44% |
| O=C(Cc1ccc(-n2c(=O)c3sccc3n(Cc3ccc(F)cc3)c2=O)cc1)NCc1ccco1 | 14.3% |
| COc1ccc(C2CC(=O)Nc3sc(=N)c4c(N)c(C#N)c(N)nc4c32)cc1OC (centres undefined) | -38.4% |
| O=C(O)C1CCN(C(=O)OCc2ccccc2)CC1 | 9.58% |
| CCOC(=O)c1cc(C#N)c(N2CCCCC2)nc1-c1ccccc1 | 1.48% |
| Cc1cc([N+](=O)[O-])c(N2CCC[C@@H]2C(=O)O)c([N+](=O)[O-])c1 | 16.9% |
| O=C(NC1CCCCC1)c1ccc(CNc2c(N3CCOCC3)c(=O)c2=O)cc1 | -21.1% |
| Cn1nc([N+](=O)[O-])nc1Sc1ccc(C(C)(C)C)cc1 | 1.08% |
| N=c1oc2ccccc2cc1C(=O)N/N=C/c1ccccc1 | 10.7% |
| O=C1CCCN1CCCNc1ncnc2c1[nH]c1ccccc12 | 15.4% |
| O=C(Nc1ccc2oc(-c3ccc4ccccc4c3)nc2c1)c1cccs1 | 7.93% |
| O=C(Nc1cccc2ccccc12)c1onc2c1CCCC2 | -13% |
| COc1ccc(Cc2nnc(SC)[nH]c2=O)cc1 | -19.6% |
| CC(C)CC[n+]1ccn(C2=C([O-])c3ccccc3C(=O)/C2=N\S(=O)(=O)c2ccccc2)c1 | 18.2% |
| CC1CCN(CC(=O)c2c[nH]c3ccccc23)CC1 | 12.6% |
| COc1ccc2[nH]c(=O)c(CNc3ccc(C)c(C)c3)cc2c1 | 17.9% |
| CC(NC(=O)C1CCC(CNc2c(N3CCOCC3)c(=O)c2=O)CC1)c1ccccc1 (centres undefined) | 4.51% |
| C=CCO/N=C(\C)c1c(O)c(C)c(-c2ccccc2)n(-c2ccccc2)c1=O | 1.26% |
| C=CCN(C(=O)Nc1ccc2oc(C)nc2c1)c1ccccc1 | 3.19% |
| COCCn1c(C)cc(C2=NNC(=Nc3ccc(F)cc3)SC2)c1C | 8.96% |
| Cc1ccc(-c2ccnc3nc(Sc4ncc(C(F)(F)F)cc4Cl)nn23)cc1 | -3.44% |

| Compound | inhibition |
| --- | --- |
| CN(C)c1ccc(NC(=S)N(CCc2ccccc2)C2CC(=O)N(c3c(Cl)cccc3Cl)C2=O)cc1 (centres undefined) | 14.5% |
| Cc1ccc(CN(N=Nc2nonc2N)c2nonc2N)c(C)c1 | -6.92% |
| COC(=O)CSc1nc(C)c2ccc(OC)cc2n1 | 7.81% |
| CCN(CC)C(=O)CSc1nnc(CNc2ccc(F)cc2)n1Cc1ccco1 | -21.8% |
| O=C(NNC(=O)c1cccnc1)Nc1ccccc1 | 8.67% |
| ONC(=Nc1ccccc1)c1ccccc1Cl | -2.09% |
| N=c1c2c(-c3ccccc3)c(-c3ccccc3)oc2ncn1Cc1ccco1 | 2.42% |
| CC1=C/C(=N\OS(=O)(=O)c2ccccc2)C=CC1=O | 82.9% (active) |
| COC(=O)C(NC(=O)c1ccc(OC)cc1)(Nc1ncc(S(=O)(=O)c2ccc([N+](=O)[O-])cc2)s1)C(F)(F)F (centres undefined) | 19.9% |
| O=C(CSc1ncn[nH]1)Nc1ccnc2ccccc12 | 2.49% |
| COc1ccc(-n2c(C)csc2=S)cc1 | -2.06% |
| COc1ccc(N2CCN(Cc3ccc(Br)s3)CC2)cc1 | -19.3% |
| COc1ccc(NC(=O)/C(Cl)=C(/Cl)S(=O)Cc2ccc(C)cc2)cn1 (centres undefined) | 98.7% (active) |
| COc1ccc(C(=O)Cc2cnn(-c3ccccc3)c2)c(O)c1 | -22.1% |
| Cc1c(C=O)c2ccccn2c1C(=O)c1ccncc1 | -13% |
| CC(C)CCOc1ccc(C(=O)C[N+]2(C)CCOCC2)cc1 | 8.2% |
| O=C1c2ccccc2C(=O)N1CCC(c1ccccc1)c1ccco1 (centres undefined) | 11.1% |
| C=C(C)C(=O)Nc1cccc(C(C)=O)c1 | -17.2% |
| CCCNC(=S)N1CCC(NC(=O)C23CC4CC(CC(C4)C2)C3)CC1 | 22.7% |
| O=C(NCN1CCN(CCO)CC1)c1cnccn1 | 4.69% |
| CCCCOC(=O)Cn1c(=O)n(CC(=O)OCCCC)c2cc(C)ccc21 | -1.39% |
